Only some compounds are listed: those with a hit (about 2.1% of all), similar ones and a draw of the others.
PGC1a acetyl inh – inhibitors of PGC1a acetylation signal, primary screen, cell-based, U2OS, AlphaScreen, inhibitor mode | AlphaScreen anti-acetyl-lysine; with virally co-expressed GCN5 acetyltransferase | AID 651687, 2012 | inhibition, % at 15.6 µM | 350,000 tested, 0.17% active;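 active = every replicate shows inhibition of at least 40%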;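 note: 0% = neutral control wells and 100% = positive control wells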
MLL AF4-AF9 inh – inhibitors of AF4 peptide binding to AF9, primary screen, biochemical, AlphaScreen, biotin-AF4 peptide, FLAG-AF9, single point; Protein AF-9 (Homo sapiens), P42568; inhibition, % at 10 µM; 350,000 tested, 0.47% active;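 active = every replicate reaching a set inhibition limit, whatever the replicate mean, cut at about 25% in these data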;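 note: 0% = plate neutral control median and 100% = total signal loss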
Target sequence (P42568 whole entry, looked up): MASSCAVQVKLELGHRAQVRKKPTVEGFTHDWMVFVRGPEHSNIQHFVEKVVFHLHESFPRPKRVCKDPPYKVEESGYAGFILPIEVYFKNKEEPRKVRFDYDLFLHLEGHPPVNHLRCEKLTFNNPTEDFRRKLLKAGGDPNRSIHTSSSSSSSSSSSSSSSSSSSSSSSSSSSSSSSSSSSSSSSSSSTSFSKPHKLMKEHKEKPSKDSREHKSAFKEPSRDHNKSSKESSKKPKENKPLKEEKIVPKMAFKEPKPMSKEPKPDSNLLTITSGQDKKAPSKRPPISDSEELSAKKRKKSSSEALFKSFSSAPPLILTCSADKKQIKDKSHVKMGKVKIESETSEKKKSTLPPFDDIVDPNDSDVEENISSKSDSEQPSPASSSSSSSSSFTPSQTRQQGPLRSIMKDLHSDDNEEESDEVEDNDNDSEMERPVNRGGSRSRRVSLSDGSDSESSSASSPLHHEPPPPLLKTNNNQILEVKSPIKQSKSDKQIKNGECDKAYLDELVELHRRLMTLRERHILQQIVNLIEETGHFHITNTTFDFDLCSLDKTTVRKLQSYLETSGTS
INS-1E GSIS act – GLuc luminescence reporter in INS-1E cells, primary screen for activators of glucose-dependent secretion of insulin. 370,000 tested, 0.61% active. INS-1E GLuc reporter insulin secretion, 2-3 h. activation, % at 16.6 µM;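 active = lowest replicate activation of at least 40%, so every replicate reaches that level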;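 note: 0% = median of neutral control wells and 100% = median of IBMX positive control wells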
NSD2 inh – NSD2 histone methyltransferase inhibitors, primary screen, biochemical, AlphaScreen, single concentration, set 2; Histone-lysine N-methyltransferase NSD2 (Homo sapiens), O96028; NSD2 peptide methylation, 120 min; inhibition, % at 12.5 µM; 310,000 tested, 0.54% active; AID 743445, 2014; in the data active = inhibition above about 50%
HIV Env fusion – inhibitors of HIV-1 Env-driven cell-cell fusion, primary screen, HeLa-JRFL effector, CEM21 target cells, luciferase | 360,000 tested, 1.1% active | inhibition, % at 12.3 µM | AID 651610, 2012;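 active = mean replicate inhibition score of at least 50 and every replicate individually at or above 50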;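 note: 0% = plate neutral controls and 100% = maraviroc near 300 nM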
Starred values were filed as active, the others as inactive; ! = a repeat was not active; [ ] = another dose, or the depositor's remark.

Screening CCCNC(=O)N1[C@H](C#N)[C@H](c2ccc(-c3cccnc3)cc2)[C@@H]1CO returned PGC1a acetyl inh 6.1, MLL AF4-AF9 inh -2.4, INS-1E GSIS act -27.9 and HIV Env fusion 63.9*[16.7 µM].
For CCCCCCCCN1C(=O)[C@H](CC(=O)N2CCOCC2)C[C@@]2(C(=O)OC)CCCCC=C12 the results were MLL AF4-AF9 inh 0.5 and HIV Env fusion -19.6.
For CCN(CC(=O)NCc1cccs1)C(=O)c1ccc([N+](=O)[O-])o1 the results were MLL AF4-AF9 inh -0.3, INS-1E GSIS act 29.3, NSD2 inh 4.2 and HIV Env fusion -9.1.
N#Cc1c(Cl)nsc1NC(=O)c1ccccc1 was read as MLL AF4-AF9 inh -6.2, INS-1E GSIS act -26.0, NSD2 inh -1.0 and HIV Env fusion 59.9*.
For COc1cc(/C=C(/C#N)C(=O)Nc2ccc(C)cc2)ccc1Oc1nc(Cl)ncc1F the results were INS-1E GSIS act -26.3, NSD2 inh -0.7 and HIV Env fusion -15.8.
O=C(c1ccccn1)N1C[C@@H]2[C@H](c3ccccc31)[C@H](CO)N2C(=O)C1CCOCC1 was read as PGC1a acetyl inh -5.0, MLL AF4-AF9 inh -3.9 and INS-1E GSIS act 12.9.
For CN(Cc1ccno1)Cc1cn(Cc2ccccc2)nc1-c1ccc2c(c1)OCO2 the results were MLL AF4-AF9 inh 1.3, INS-1E GSIS act -7.0, NSD2 inh -3.1 and HIV Env fusion 2.4.
For Oc1cc2c(cc1O)C1c3ccc(O)c(O)c3OCC1(O)C2 (stereo not given) the results were PGC1a acetyl inh 11.3, MLL AF4-AF9 inh 40.0* and INS-1E GSIS act -13.9.
`CCOc1ccc2c(c1)-c1c(ssc1=S)C(C)(C)N2C(=O)c1ccco1` gave INS-1E GSIS act -4.6, NSD2 inh 6.9 and HIV Env fusion 71.5*.
CCOc1ncccc1C(=O)Nc1ccc(S(=O)(=O)Nc2nccs2)cc1 was read as PGC1a acetyl inh 21.7, MLL AF4-AF9 inh -1.9, INS-1E GSIS act 85.8*, NSD2 inh 1.1 and HIV Env fusion 5.3.
O=C(Cc1ccc(Nc2nc3ccc(Br)cc3[nH]2)cc1)NCCc1cccs1 was read as MLL AF4-AF9 inh 8.1, INS-1E GSIS act 12.4 and HIV Env fusion 60.8*.
`Cc1ccc(-c2nc3c(=O)n(-c4ccccc4)c4c(c(=O)n(C)c(=O)n4C)c3o2)cc1` gave PGC1a acetyl inh -4.3, MLL AF4-AF9 inh -3.1, INS-1E GSIS act 2.7, NSD2 inh -4.2 and HIV Env fusion -11.6.
CCOC(=O)c1oc2ccccc2c1NC(=O)c1ccco1 was read as MLL AF4-AF9 inh -1.1, INS-1E GSIS act 49.2*, NSD2 inh -1.3 and HIV Env fusion 11.9.
COc1ccc2c(c1O)-c1ccccc1CCN(C)C2 was read as PGC1a acetyl inh 4.6, MLL AF4-AF9 inh -0.7 and INS-1E GSIS act 6.8.
For C[C@@H]1CN([C@@H](C)CO)C(=O)c2cccc(NS(=O)(=O)c3cccs3)c2O[C@@H]1CN(C)Cc1ccc(Oc2ccccc2)cc1 the results were PGC1a acetyl inh -10.7, MLL AF4-AF9 inh 3.9 and INS-1E GSIS act -15.3.
`COc1ccc(/C=N/NC(=O)CCc2nc3ccccc3[nH]2)cc1` gave PGC1a acetyl inh 1.1, INS-1E GSIS act 2.8 and NSD2 inh -2.3.
CN(C)c1ccc(O)c2c1CC1CC3C(N(C)C)C(=O)C(C(N)=O)=C(O)[C@@]3(O)C(=O)C1=C2O (stereo not given in full) was read as PGC1a acetyl inh 7.5, MLL AF4-AF9 inh 1.8 and HIV Env fusion 33.9.
`C[C@@H]1CCCCO[C@H](CN(C)Cc2ccc(C(F)(F)F)cc2)[C@@H](C)CN([C@@H](C)CO)C(=O)c2cc(NC(=O)c3ccccc3)ccc2O1` gave PGC1a acetyl inh 3.2, MLL AF4-AF9 inh -2.6, INS-1E GSIS act -8.5 and HIV Env fusion 14.5[16.7 µM].
Screening COc1cc(CN2C[C@@H]3N[C@H](C2)C3c2ccc(/C=C/c3ccccc3)cc2)cc(OC)c1 (stereo not given in full) returned PGC1a acetyl inh -38.5 and INS-1E GSIS act 83.7*!.
`CC(O)c1nc2ccc(Cc3ccc4nc(C(C)O)[nH]c4c3)cc2[nH]1` (stereo not given) gave PGC1a acetyl inh -7.4, INS-1E GSIS act 45.8* and NSD2 inh -1.4.
`C[C@@H]1CN([C@@H](C)CO)C(=O)c2cc(NC(=O)Nc3ccc(C(F)(F)F)cc3)ccc2O[C@@H](C)CCCCO[C@H]1CN(C)Cc1ccc(C(F)(F)F)cc1` gave PGC1a acetyl inh 8.9, INS-1E GSIS act 21.0 and HIV Env fusion 42.3[16.7 µM].
`C=CC(=O)Nc1cccc(Oc2ccnc(Nc3ccc(N4CCN(C)CC4)cc3)n2)c1` gave PGC1a acetyl inh inconclusive, MLL AF4-AF9 inh 70.1*, INS-1E GSIS act -14.4 and HIV Env fusion inconclusive.
For CC(=O)Nc1ccc(-c2ccnc3c2CC(C(=O)Nc2ccc4c(c2)OCO4)O3)cc1 (stereo not given) the results were PGC1a acetyl inh -14.7, MLL AF4-AF9 inh 0.8, INS-1E GSIS act 0.3, NSD2 inh 0.4 and HIV Env fusion 3.5.
For CCNC(=O)c1cc2c(c(-c3cccc(Br)c3)n1)[C@H](CCO)NC2 the results were MLL AF4-AF9 inh -0.8 and INS-1E GSIS act 3.2.
`CC(C)OCCCNc1ncnc2c1[nH]c1ccccc12` gave PGC1a acetyl inh -1.1, INS-1E GSIS act -25.3, NSD2 inh 2.0 and HIV Env fusion 77.9*.
`CC1=C/C(=C\c2ccc3c(c2)OCO3)C(=O)S1` gave PGC1a acetyl inh 10.2, NSD2 inh -3.5 and HIV Env fusion -32.1.
`N#CC1=C(N)N(c2ccccc2)C(c2cccc([N+](=O)[O-])c2)C1(C#N)C#N` (stereo not given) gave PGC1a acetyl inh 9.4.
Screening O=C(C[C@@H]1C[C@H]2c3cc(NS(=O)(=O)c4ccc(F)cc4)ccc3O[C@H]2[C@H](CO)O1)NCc1ccccn1 returned PGC1a acetyl inh -7.2, MLL AF4-AF9 inh -0.7, INS-1E GSIS act -6.5 and HIV Env fusion 11.7[16.7 µM].
Fc1ccc(Cn2cnc3ccccc32)cc1 was read as PGC1a acetyl inh -7.1, INS-1E GSIS act 10.3, NSD2 inh -0.5 and HIV Env fusion -22.7.
Screening CC(C)C(Cl)=NOC(=O)Nc1ccc(S(N)(=O)=O)cc1 returned PGC1a acetyl inh 43.8, MLL AF4-AF9 inh -0.1, INS-1E GSIS act 125.7*, NSD2 inh 0.4 and HIV Env fusion 10.8.
For CC(=O)c1cccc(N(CC(=O)Nc2ccccc2C(=O)N2CCCC2)S(C)(=O)=O)c1 the results were MLL AF4-AF9 inh 1.8, INS-1E GSIS act 32.1, NSD2 inh -0.4 and HIV Env fusion -224.9.
Cc1nn(Cc2cccc(C(=O)NC3CCCCC3)c2)c(C)c1Cl was read as PGC1a acetyl inh -29.2 and NSD2 inh -1.9.
